Our source for the activity remaining values is PubChem BioAssay.

Values joined by “and” are separate entries in the source; they are usually repeats but may differ in a detail not shown here. Equal entries are not always repeated. Active and inactive are the calls of the source. The rule behind the calls is not given here.

The subject of this assay is Aerobactin synthetase IucA (Klebsiella pneumoniae hvKP1). As to the kind of experiment: IucA enzyme inhibition, primary screen, biochemical, Spectrum library (AID 1346200).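 Note: 100% = wells without compound and 0% = wells lacking enzyme.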 Particulars: malachite green pyrophosphate, A620, at 8 µM, active compounds read low.
Turning to `CN(C)c1ccc(C(=C2C=CC(=[N+](C)C)C=C2)c2ccc(N(C)C)cc2)cc1`, the activity remaining is 118% (inactive).

Regarding `COc1cc(OC)cc(OC)c1`, the activity remaining was 117% (inactive).

Take `CC1(C)Oc2ccc3ccc(=O)oc3c2CC1O` (stereo not given): the activity remaining was 88.1% (inactive).

As for `CC1(C)S[C@@H]2[C@H](NC(=O)[C@H](NC(=O)N3CCNC3=O)c3ccccc3)C(=O)N2C1C(=O)O` (stereo not given in full), the activity remaining is 95.7% (inactive).

As to `O=c1cc(-c2ccc(O)cc2)oc2cc(O)ccc12`, the activity remaining is 102% (inactive).

Regarding `COc1ccc2c(=O)c(CC(=O)O)coc2c1`, the activity remaining was 117% (inactive).

Regarding `CC(=O)O[C@H]1CC[C@@]2(C)C(C[C@H](OC(C)=O)[C@@]3(C)C4=CC(=O)OC(c5ccoc5)[C@]4(C)CCC23)C1(C)C` (stereo not given in full), the activity remaining was 119% (inactive).

In the case of `Cc1cc(O)c(C=O)c(O)c1C(=O)O`, the activity remaining was 124% (inactive).

`NC(COCc1ccccc1)C(=O)O` (stereo not given): the activity remaining is 105% (inactive).

As to `O=C(NCO)c1cccnc1`, the activity remaining was 113% (inactive).

Regarding `OC(CCN1CCCCC1)(c1ccccc1)c1ccccc1`, the activity remaining is 95.4% (inactive).

Consider `CC1=CC(=O)c2ccccc2C1=O`, for which the activity remaining was 117% (inactive).

Take `COc1c(Cl)ccc(Cl)c1C(=O)O`: the activity remaining is 108% (inactive).

Take `CCN(CC)C(=O)N1CCN(C)CC1`: the activity remaining was 118% (inactive).

As for `Cn1c(=O)[nH]c2nc[nH]c2c1=O`, the activity remaining was 79.5% (inactive).

As for `CC(O)(P(=O)(O)O)P(=O)(O)O`, the activity remaining is 119% (inactive).

Consider `Cn1c(=O)c2c(ncn2CC(O)CO)n(C)c1=O` (stereo not given), for which the activity remaining was 104% (inactive).

In the case of `COC(=O)[C@H](c1ccccc1Cl)N1CCc2sccc2C1`, the activity remaining was 119% (inactive).

For the molecule `CC(=O)CC(c1ccccc1)c1c(O)c2ccccc2oc1=O` (stereo not given), the activity remaining was 118% (inactive).

For `CC(=O)[C@@]1(O)CCC2C3C=C(Cl)C4=CC(=O)[C@@H]5CC5[C@]4(C)C3CC[C@@]21C` (stereo not given in full), the activity remaining was 105% (inactive).

`CCC(=O)OCC(=O)[C@@]1(OC(=O)CC)[C@@H](C)CC2C3CCC4=CC(=O)C=C[C@]4(C)C3(F)[C@@H](O)C[C@@]21C` (stereo not given in full): the activity remaining is 125% (inactive).

Take `CN[C@@H]1C(O)[C@@H](O[C@@H]2[C@@H](O)[C@H](O[C@H]3OC(CN)=CC[C@H]3N)[C@@H](N)C[C@H]2N)OC[C@]1(C)O` (stereo not given in full): the activity remaining is 96.1% (inactive).

In the case of `NC(N)=NCCC[C@@H](NC(=O)[C@@H](N)Cc1ccc(O)cc1)C(=O)O`, the activity remaining is 110% (inactive).

Regarding `O=c1cccc2ccc(O)c(O)c2c1O`, the activity remaining is 86.6% (inactive).

Consider `COc1ccc(-c2coc3cc(OC)cc(OC)c3c2=O)cc1`, for which the activity remaining was 103% (inactive).

In the case of `CCCCCCCCCCCCCCCC(=O)OC[C@H](NC(=O)C(Cl)Cl)[C@H](O)c1ccc([N+](=O)[O-])cc1`, the activity remaining is 95.5% (inactive).

For the molecule `CC1(C)CC[C@@]2(C(=O)O)C(C1)C1=CCC3[C@@]4(C)CC[C@H](O)C(C)(C)C4CC[C@@]3(C)[C@]1(C)C[C@@H]2O` (stereo not given in full), the activity remaining was 99.8% (inactive).

For the molecule `CCNC(=O)CC[C@H](N)C(=O)O`, the activity remaining is 119% (inactive).

With `CN(C)/N=N/c1nc[nH]c1C(N)=O`, the activity remaining is 107% (inactive).

Turning to `O=C(CC(=O)c1ccccc1)c1ccccc1`, the activity remaining was 101% (inactive).

Take `CC(=O)OCC(=O)[C@@]12OC(C)(C)O[C@@H]1CC1C3C[C@H](F)C4=CC(=O)C=C[C@]4(C)[C@@]3(F)[C@@H](O)C[C@@]12C` (stereo not given in full): the activity remaining is 100% (inactive).

`NC(Cc1ccc(F)cc1)C(=O)O` (stereo not given): the activity remaining is 124% (inactive).

For the molecule `OC[C@@H](O)C(O[C@@H]1O[C@H](CO)[C@H](O)[C@H](O)[C@H]1O)[C@H](O)[C@@H](O)CO` (stereo not given in full), the activity remaining was 116% (inactive).

Regarding `COC(=O)C[C@H]1C(C)(C)C2(O)OC34CC2C(=O)[C@]1(C)C3CC[C@]1(C)C4=CC(=O)O[C@H]1c1ccoc1` (stereo not given in full), the activity remaining was 105% (inactive).

For the molecule `O=C1C=CC2=C3c4cc(O)c(O)cc4CC3(O)COC2=C1O` (stereo not given), the activity remaining was 94.5% (inactive).

For `CN(C)CCc1c[nH]c2ccc(CS(=O)(=O)N3CCCC3)cc12`, the activity remaining was 128% (inactive).

For `Nc1ccc(S(=O)(=O)Nc2cnc3ccccc3n2)cc1`, the activity remaining is 123% (inactive).

Consider `COC(=O)CCC(C)C1CCC2C3CC[C@@H]4C[C@H](O)CC[C@]4(C)C3C[C@H](O)[C@]12C` (stereo not given in full), for which the activity remaining was 120% (inactive).

As for `C1CCN2C[C@@H]3C[C@H](CN4CCCC[C@@H]34)[C@H]2C1`, the activity remaining was 106% (inactive) and 89.3% (inactive).

With `CC(C)C1=CC2=CCC3[C@](C)(CCC[C@]3(C)C(=O)O)C2CC1` (stereo not given in full), the activity remaining was 94.8% (inactive).
